# For some assays here: Results with a measured potency or affinity are listed apart.
# Legend:
# Parameters in all cases: scale not given: direction of the effect not stated beside the values
# [1] = biological target: Protein translocase subunit SecA (Escherichia coli (strain K12)) (UniProt P10408); assay: Assay to Identify E. coli SecA ATPase Inhibitors; assay type: functional; details: 30 µM
# [2] = biological target: T1, Ubiquitin-activating enzyme e1, putative (Leishmania donovani (strain BPK282A1)) (UniProt E9BSI1); assay: Leishmania donovani Ubiquitin Activating Enzyme (LdE1); assay type: functional; details: 30 µM
# T1 sequence (whole entry): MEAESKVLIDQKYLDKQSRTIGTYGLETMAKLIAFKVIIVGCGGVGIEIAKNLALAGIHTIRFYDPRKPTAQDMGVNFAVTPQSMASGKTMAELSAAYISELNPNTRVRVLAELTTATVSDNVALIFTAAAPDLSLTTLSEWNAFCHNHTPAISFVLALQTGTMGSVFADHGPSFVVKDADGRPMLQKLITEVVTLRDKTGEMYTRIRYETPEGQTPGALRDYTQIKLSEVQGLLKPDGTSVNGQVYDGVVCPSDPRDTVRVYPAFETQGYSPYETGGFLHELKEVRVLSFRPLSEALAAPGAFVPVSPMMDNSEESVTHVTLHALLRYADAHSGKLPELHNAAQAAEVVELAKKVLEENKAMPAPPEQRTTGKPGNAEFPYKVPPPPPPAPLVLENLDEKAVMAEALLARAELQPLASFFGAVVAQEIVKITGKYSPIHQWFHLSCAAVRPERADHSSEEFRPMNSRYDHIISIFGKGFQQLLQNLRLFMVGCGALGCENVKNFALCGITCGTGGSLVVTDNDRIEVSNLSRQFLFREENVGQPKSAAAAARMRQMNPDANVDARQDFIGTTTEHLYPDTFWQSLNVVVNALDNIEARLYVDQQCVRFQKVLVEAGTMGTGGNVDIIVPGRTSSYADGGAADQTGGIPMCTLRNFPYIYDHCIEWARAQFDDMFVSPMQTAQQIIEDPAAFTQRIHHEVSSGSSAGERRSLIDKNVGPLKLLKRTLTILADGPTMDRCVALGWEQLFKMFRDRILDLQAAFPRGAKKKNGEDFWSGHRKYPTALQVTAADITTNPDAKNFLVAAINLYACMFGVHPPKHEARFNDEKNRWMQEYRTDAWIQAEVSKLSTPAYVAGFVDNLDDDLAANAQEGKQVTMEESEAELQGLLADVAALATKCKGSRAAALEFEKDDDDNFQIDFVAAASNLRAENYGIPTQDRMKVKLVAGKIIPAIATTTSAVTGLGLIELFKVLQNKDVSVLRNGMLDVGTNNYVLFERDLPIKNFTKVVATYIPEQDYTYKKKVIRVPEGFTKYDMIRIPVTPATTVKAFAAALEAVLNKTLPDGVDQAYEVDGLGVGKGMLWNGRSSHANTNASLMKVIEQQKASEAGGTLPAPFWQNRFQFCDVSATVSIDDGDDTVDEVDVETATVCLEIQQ
# [3] = biological target: AMP-activated protein kinase, AMPK (Homo sapiens) (UniProt P54646+O43741+P54619+Q9UGJ0+Q9Y478+Q13131+Q9UGI9); assay: AMP-dependent Kinase enzyme assay. An in vitro enzyme assay that detects ADP turnover that is directly proportional to AMPK activity. This uses naive AMPK that is activated during the assay with MK-8722; assay type: functional; details: 30 µM
# [4] = biological target: Sialic acid-binding Ig-like lectin 9 (Homo sapiens) (UniProt Q9Y336); assay: Hs-Siglec9 ALPHAscreen SOP 20170721; details: 10 µM
# Chain of Sialic acid-binding Ig-like lectin 9 (Homo sapiens) (Q9Y336 whole entry): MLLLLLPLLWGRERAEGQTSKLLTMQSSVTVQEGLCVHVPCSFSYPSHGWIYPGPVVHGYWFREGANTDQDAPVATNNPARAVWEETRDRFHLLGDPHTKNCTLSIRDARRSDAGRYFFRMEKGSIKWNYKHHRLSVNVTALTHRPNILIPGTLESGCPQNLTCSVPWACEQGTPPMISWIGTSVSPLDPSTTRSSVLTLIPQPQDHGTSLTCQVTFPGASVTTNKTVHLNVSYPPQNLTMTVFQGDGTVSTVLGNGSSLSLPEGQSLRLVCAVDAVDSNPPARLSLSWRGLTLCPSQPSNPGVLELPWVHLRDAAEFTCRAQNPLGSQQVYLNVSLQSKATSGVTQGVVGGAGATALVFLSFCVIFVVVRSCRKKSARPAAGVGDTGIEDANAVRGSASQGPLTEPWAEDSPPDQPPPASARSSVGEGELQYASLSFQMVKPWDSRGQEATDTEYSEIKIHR
# Trypanosoma cruzi = assay: Trypanosoma cruzi phosphomannomutase and mannose-1-phosphate guanylyltransferase assay; assay type: functional; details: 10 µM
# [5] = biological target: T2, Arginase-2, mitochondrial (Homo sapiens) (UniProt P78540); assay: in vitro enzyme assay to detect the production of urea directly proportional to the activity of Arginase II; assay type: functional; details: 33.3 µM; note: in the data most compounds retested in dose-response had high values
# T2 sequence (whole entry): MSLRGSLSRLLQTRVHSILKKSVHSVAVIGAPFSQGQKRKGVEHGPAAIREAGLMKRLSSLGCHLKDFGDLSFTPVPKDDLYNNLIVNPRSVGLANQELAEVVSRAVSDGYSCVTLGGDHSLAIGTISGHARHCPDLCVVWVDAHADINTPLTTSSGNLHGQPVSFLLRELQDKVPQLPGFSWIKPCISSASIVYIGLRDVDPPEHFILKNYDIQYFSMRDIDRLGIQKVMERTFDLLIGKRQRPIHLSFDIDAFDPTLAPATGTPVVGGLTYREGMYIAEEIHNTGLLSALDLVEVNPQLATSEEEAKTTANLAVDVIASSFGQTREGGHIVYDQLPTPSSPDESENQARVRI
# [6] = biological target: T3, Proteasome subunit beta (Trypanosoma cruzi) (UniProt O96673); assay: Trypanosoma cruzi proteasome chymotrypsin-like activity (TcProtChymo) assay.; note: in the data most compounds retested in dose-response had high values; assay type: functional; details: 9.37 µM
# T3 sequence (whole entry): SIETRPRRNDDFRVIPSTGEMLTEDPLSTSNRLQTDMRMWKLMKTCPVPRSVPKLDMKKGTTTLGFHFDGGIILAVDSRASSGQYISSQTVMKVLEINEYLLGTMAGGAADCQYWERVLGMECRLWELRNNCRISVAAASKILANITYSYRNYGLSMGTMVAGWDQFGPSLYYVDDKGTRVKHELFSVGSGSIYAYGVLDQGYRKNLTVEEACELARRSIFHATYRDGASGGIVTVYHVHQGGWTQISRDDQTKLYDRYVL
# Homo sapiens = species: Homo sapiens; assay: To identify inhibition of the IFN signalling (Jak-Stat) pathway via expression of an eGFP reporter gene under the control of an IFN-stimulated response element (ISRE) containing MxA promoter.; assay type: functional; details: 30 µM
# [7] = biological target: T4, Tyrosyl-tRNA synthetase, putative (Trypanosoma cruzi (strain CL Brener)) (UniProt Q4DSP6); assay: Trypanosoma cruzi tyrosyl tRNA synthetase (TcYRS) _High Tyrosine SOP; assay type: functional; details: 30 µM; note: in the data most compounds retested in dose-response had high values
# T4 sequence (whole entry): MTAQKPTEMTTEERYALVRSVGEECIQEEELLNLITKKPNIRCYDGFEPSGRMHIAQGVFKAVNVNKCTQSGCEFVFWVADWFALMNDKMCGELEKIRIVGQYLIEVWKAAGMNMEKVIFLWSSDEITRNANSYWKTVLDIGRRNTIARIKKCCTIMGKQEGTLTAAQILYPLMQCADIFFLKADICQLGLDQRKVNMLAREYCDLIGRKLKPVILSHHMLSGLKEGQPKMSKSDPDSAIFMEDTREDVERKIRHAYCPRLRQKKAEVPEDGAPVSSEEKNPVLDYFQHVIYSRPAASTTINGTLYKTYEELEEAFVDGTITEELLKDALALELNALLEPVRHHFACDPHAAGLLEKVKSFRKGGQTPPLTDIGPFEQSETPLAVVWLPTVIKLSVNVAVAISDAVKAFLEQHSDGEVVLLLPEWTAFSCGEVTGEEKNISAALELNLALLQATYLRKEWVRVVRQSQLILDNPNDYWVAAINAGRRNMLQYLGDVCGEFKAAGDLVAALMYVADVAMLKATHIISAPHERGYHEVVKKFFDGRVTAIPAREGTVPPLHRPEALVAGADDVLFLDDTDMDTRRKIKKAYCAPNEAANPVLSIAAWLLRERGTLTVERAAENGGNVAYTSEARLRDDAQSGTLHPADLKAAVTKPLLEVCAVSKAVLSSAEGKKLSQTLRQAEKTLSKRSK
# [8] = biological target: T4, Tyrosyl-tRNA synthetase, putative (Trypanosoma cruzi (strain CL Brener)); assay: Trypanosoma cruzi tyrosyl tRNA synthetase (TcYRS) SOP; assay type: functional; details: 30 µM
# [9] = biological target: Chromo domain-containing protein 1 (Saccharomyces cerevisiae (strain ATCC 204508 / S288c) (Baker's yeast)) (UniProt P32657); assay: ScCHD-1 Enzyme Inhibition Assay; assay type: functional; details: 30 µM; note: in the data most compounds retested in dose-response had high values
# Chain of Chromo domain-containing protein 1 (Saccharomyces cerevisiae (strain ATCC 204508 / S288c) (Baker's yeast)) (P32657 whole entry, the tested form may be a part): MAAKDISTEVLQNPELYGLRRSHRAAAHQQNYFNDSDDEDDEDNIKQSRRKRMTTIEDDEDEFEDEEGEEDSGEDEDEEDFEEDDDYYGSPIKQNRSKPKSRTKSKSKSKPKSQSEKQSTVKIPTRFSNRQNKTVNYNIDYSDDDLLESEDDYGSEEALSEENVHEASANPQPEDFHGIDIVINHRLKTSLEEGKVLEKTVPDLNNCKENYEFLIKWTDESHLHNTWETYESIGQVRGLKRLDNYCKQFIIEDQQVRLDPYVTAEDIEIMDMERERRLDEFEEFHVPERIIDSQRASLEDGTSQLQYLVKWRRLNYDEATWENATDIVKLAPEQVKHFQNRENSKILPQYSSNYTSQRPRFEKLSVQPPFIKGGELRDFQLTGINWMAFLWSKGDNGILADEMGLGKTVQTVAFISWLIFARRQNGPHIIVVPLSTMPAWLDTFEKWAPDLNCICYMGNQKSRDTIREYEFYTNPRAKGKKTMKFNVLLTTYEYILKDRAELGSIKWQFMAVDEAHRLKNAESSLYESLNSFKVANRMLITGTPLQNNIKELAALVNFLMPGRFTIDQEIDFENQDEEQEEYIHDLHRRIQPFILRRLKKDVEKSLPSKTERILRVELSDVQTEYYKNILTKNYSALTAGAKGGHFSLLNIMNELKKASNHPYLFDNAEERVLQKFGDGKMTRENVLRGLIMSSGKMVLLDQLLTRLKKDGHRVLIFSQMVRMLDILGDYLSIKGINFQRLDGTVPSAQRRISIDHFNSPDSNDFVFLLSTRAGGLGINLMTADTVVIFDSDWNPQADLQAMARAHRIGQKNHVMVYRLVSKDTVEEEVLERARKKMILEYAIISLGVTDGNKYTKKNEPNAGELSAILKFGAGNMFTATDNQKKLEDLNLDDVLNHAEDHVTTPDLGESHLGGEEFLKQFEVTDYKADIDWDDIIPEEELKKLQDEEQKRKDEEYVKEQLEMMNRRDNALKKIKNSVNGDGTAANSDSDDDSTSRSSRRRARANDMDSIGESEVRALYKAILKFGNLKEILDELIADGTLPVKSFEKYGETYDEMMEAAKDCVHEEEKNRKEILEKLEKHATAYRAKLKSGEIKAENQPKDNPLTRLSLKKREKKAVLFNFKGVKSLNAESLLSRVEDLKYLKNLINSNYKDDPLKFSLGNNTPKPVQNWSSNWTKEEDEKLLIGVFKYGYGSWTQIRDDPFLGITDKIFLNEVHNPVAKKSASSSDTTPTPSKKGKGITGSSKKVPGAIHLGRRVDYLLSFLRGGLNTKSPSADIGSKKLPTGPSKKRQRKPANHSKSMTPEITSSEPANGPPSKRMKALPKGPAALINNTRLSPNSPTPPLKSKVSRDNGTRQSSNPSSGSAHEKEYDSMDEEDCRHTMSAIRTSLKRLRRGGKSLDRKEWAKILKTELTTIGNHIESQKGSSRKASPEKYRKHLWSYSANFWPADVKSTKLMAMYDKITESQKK
# Chain of Protein translocase subunit SecA (Escherichia coli (strain K12)) (P10408 whole entry): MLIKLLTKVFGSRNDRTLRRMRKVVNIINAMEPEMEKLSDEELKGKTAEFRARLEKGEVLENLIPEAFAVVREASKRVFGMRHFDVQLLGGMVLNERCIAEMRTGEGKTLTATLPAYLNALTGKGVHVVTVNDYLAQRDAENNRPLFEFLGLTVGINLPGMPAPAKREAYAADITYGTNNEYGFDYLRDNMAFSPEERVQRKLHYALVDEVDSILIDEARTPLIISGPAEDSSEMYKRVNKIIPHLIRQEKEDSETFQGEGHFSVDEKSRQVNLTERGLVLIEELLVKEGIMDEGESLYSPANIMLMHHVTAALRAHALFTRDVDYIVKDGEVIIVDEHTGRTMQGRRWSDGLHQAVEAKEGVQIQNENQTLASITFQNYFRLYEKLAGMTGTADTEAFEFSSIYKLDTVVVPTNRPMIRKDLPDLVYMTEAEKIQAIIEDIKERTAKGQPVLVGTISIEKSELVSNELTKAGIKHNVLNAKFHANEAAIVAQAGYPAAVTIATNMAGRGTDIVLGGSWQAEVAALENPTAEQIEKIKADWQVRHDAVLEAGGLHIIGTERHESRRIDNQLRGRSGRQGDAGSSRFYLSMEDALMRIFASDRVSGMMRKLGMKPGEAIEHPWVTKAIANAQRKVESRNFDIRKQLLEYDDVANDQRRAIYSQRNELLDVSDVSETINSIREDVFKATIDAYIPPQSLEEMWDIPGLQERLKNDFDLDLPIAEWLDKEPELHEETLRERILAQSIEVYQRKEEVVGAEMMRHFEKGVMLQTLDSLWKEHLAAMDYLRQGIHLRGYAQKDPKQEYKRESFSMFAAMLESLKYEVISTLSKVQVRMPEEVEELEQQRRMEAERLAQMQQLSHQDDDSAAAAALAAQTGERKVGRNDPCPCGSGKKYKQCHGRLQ
SMILES,Percent Effect [1] [%],Percent Effect [2] [%],Percent Effect [3] [%],Percent Effect [4] [%],Percent Effect (Trypanosoma cruzi) [%],Percent Effect [5] [%],Percent Effect [6] [%],Percent Effect (Homo sapiens) [%],Percent Effect [7] [%],Percent Effect [8] [%],Percent Effect [9] [%]
O=C(c1ncccn1)N1C[C@H]2CCC[C@@]2(COCc2ccncc2)C1,-1.29,23.4,-4.05,-10.3,4.63,4.52,13.9,11.8,3.17,14.1,-11.1
CO[C@@H]1CC[C@H]2[C@H]1OCCN2C(=O)C1=CCCC1,-3.13,10.4,-1.31,-0.155,-4.83,16.1,7.49,-1.44,-2.12,14.1,-6.88
Cc1nc[nH]c1-c1nc2cc(S(=O)(=O)N3CCCC3)ccc2n1C,-4.38,11,12.9,8.67,6.86,20,8.16,24.3,7.53,17.5,-5.76
CN(C)CC1CN(Cc2cccc(C(=O)N(C)C)c2)CCO1 (configuration not stated),-4.12,20.8,-4.76,-4.42,-0.562,3.56,14.7,20.8,10.7,14.6,-5.94
CNS(=O)(=O)c1ccc(CNC(=O)NCC2CCOC2)cc1 (configuration not stated),-3.53,15.6,0.491,2.49,1.86,-0.21,11.7,-1.37,7.62,14.1,-9.18
COc1cccn(CC(=O)N(C)Cc2ccoc2)c1=O,-7,-5.48,-5.18,30.6,1.59,0.399,2.48,-11,2.08,3.7,1.52
CCc1nnc2n1CCN(C(=O)c1ccc(C(F)(F)F)nc1C)C2,-6.11,20.2,-4.83,14.3,5.95,-6.08,9.09,-2.36,2.46,16.5,-8.19
COCc1ccccc1CNCc1c(C)nn(C)c1N(C)C,-5.19,10.8,-41.2,6.46,-0.849,0,-5.04,-1.56,9.36,6.17,-5.6
Cc1cc(C2CCCN(C(=O)c3cnn(C)c3)C2)ccn1 (configuration not stated),-5.39,9.46,10.9,0.0727,5.93,-0.696,12.3,-13.7,8.6,11.7,-9.36
O=c1ccc(-c2cccs2)nn1CN1CCN(Cc2ccccc2)CC1,-4.73,-1.33,2.74,1.22,5.3,-10.4,11.7,20.2,3.17,10.3,-12.8
Cn1c(CN2CCN(CC3CC3)CC2)nnc1C1CCC1,-8.27,0,-14,5.49,-0.392,-1.36,4.44,-5.43,-2.15,0,-2.31
CN(C(=O)Cc1ccc2c(c1)OCCO2)C1CCCC1,3.58,10.5,1.6,-8.7,-3.8,-7.1,3.55,14.1,3.19,10.4,-0.571
Cc1ccc(N2CCCC(NCc3nc(C)c(C)o3)C2)nn1 (configuration not stated),-2.18,-1.27,-3.24,1.76,9.54,-1.07,-2.4,2.43,3.12,15.2,-25.4
Cc1cc(C)cc(C2(C(=O)NC(C)Cn3ccnc3)CC2)c1 (configuration not stated),-2.27,25.3,-10.3,0.0554,3.31,-4.56,14.3,-5.91,8.37,24.1,-10.8
Cc1cccnc1NC(=O)C1CCCN1Cc1ccccc1 (configuration not stated),-3.6,2.67,-2.13,-2.53,-9.06,-3.12,21.3,16.8,0.546,-1.24,-9.24
O=C(COCc1nc(-c2ccncc2)no1)N1CCCC1,-2.71,10.4,5.42,6.86,4.42,-110,7.32,-13.8,5.38,13.6,-4.16
CCOC1CCCN(C(=O)c2cnc3c(cnn3C3CCCC3)c2)C1 (configuration not stated),-4.83,0,2.09,0.582,-2.93,-2.66,-2.38,24.1,1.48,-8.86,-4.24
O=C([C@@H]1CCO[C@@H]2CCN(Cc3cccnc3)C[C@H]21)N1CCCCO1,-2.75,14.7,2.91,5.02,-1.57,-6.51,11.5,17.3,4.23,7.69,-7.97
O=C(c1ccco1)N1CCC2(CCOC2)C1 (configuration not stated),-0.538,12,-4.74,-1.73,-2.16,3.35,20.1,-9.81,1.06,7.69,-7.58
Cc1nc(COC[C@]23COC[C@H]2CN(Cc2ccoc2)C3)cs1,-4.99,0,-4.16,13.2,6.94,0.248,-2.49,-33.4,3.23,11.1,-1.94
O=C(C1CCC1)N1CCC2(COCc3cnc(N4CCOCC4)nc32)C1 (configuration not stated),2.09,13.3,-2.58,-6.19,0.772,-59.7,9.23,-2.75,2.08,12.5,-9.27
Cc1cccc(OCCC(=O)N2CCN(S(=O)(=O)N(C)C)CC2)c1C,1.47,22.8,-5.81,-9.44,0.661,-3.42,8.93,39.5,4.43,16.5,-13.5

# Reference: ChEMBL document CHEMBL3988442, “University of Dundee, Small-Polar-MMV Screening Library” (2021)
